The record followed here is PubChem BioAssay AID1851 (National Center for Advancing Translational Sciences (NCATS), 2009).

As a reminder, the AC50 is the midpoint of the concentration-response curve, whichever way the signal moves.

Screen size: about 16,000 compounds; about 5,700 (36%) were called active. About 24% were inconclusive and are not listed. The call rests on the fitted dose curve; in most records, active means well fitted curve in the direction sought with a large enough effect; inconclusive means small, poorly fitted or top-dose-only effect, or effect the other way; inactive means no such curve, though single readings can be large or run the other way. The list shows a part of the results.
On the % scale 0 is the no-effect control and ±100 the full control effect.

The target of this assay is Cytochrome P450 1A2 (Homo sapiens) (UniProt P05177). Briefly: Cytochrome panel assay with activity outcomes. As to conditions: recombinant CYP, pro-luciferin dealkylation, luminescence, p450-cyp1a2; series mostly up to 57.1 µM.
Cytochrome P450 1A2 (Homo sapiens), sequence (P05177 whole entry, looked up): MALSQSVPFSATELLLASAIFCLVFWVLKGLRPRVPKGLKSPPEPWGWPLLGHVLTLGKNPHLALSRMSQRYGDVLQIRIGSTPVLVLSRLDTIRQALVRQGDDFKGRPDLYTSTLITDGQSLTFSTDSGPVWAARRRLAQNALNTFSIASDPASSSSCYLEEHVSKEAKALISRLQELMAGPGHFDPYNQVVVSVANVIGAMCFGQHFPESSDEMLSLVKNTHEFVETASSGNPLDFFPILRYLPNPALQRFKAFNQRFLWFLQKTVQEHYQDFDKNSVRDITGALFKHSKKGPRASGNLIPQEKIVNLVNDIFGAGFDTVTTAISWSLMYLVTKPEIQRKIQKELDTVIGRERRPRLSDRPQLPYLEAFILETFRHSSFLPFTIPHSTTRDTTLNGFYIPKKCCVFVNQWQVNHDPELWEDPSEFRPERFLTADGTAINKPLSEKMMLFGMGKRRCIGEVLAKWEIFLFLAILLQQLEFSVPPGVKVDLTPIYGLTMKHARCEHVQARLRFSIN
Consider `O=C(O)c1ccc([N+](=O)[O-])c(P(=O)(O)O)c1`, for which the activity, negative = inhibition was -9.8% [at 11.4 µM] (inactive).

Regarding `O=C(c1ccncc1)N1CCC2(CCCN(Cc3ccncc3)C2)CC1`, the AC50 is 6310 nM (active).

On to `O=C(c1cc(O)c(O)c([N+](=O)[O-])c1)c1ccccc1F`, for which the AC50 result was “inactive”.

With `CCCN(CCC)CCCNS(=O)(=O)c1cc(Br)cc2c1N(C(C)=O)CC2`, the AC50 result is “inactive”.

For `Cc1ccc(S(=O)(=O)N(CC(=O)N/N=C/c2ccc(F)cc2)c2cccc3cccnc23)cc1`, the AC50 result is “inactive”.

As for `CC(=O)NS(=O)(=O)c1ccc(NC(=S)NC(=O)c2ccco2)cc1`, the AC50 result is “inactive”.

`CC(=O)C1=C(NC(=O)c2ccc(F)cc2)CC2C1C2(C)C` (configuration not stated): the AC50 was 200 nM (active).

As to `CCNc1nc(NCC)nc(N(C)N)n1`, the half-maximal activity concentration (AC50) is 708 nM (active).

Consider `CCCCc1cc2ccccc2c(OCCN(C)C)n1`, for which the half-maximal activity concentration (AC50) is 79.4 nM (active).

With `CCCN(C/C=C\I)[C@@H]1CCc2cccc(O)c2C1`, the AC50 was 2510 nM (active).

In the case of `c1csc(CNc2cc(-c3ccoc3)ncn2)c1`, the AC50 is 2000 nM (active).

Take `NCCSSCCN`: the AC50 result is “inactive”.

For the compound `CN(C)CCNC(=O)Cn1nc(-c2ccc(Cl)cc2)ccc1=O`, the AC50 entry is “inactive”.

As to `COC(=O)CSc1ccc2nnc(-c3ccc(F)cc3)n2n1`, the half-maximal activity concentration (AC50) was 1580 nM (active).

In the case of `CN1CCN(c2ncc3nc(CCc4ccccc4)c(=O)n(Cc4cccs4)c3n2)CC1`, the AC50 was 15800 nM (active).

Turning to `CCC1(c2ccccc2)C(=O)NCNC1=O`, the AC50 result was “inactive”.

With `O=C(c1sc2ccccc2c1Cl)N(Cc1ccccc1)C1CCS(=O)(=O)C1` (configuration not stated), the AC50 result is “inactive”.

As to `C/C(=N/Nc1nc(C)cc(=O)[nH]1)C(=O)O`, the activity, negative = inhibition was -8.18% [at 11.4 µM] (inactive).

`c1cncc(CNc2cc(-c3ccoc3)ncn2)c1`: the AC50 is 3160 nM (active).

For the compound `Nc1nc2c(c(=O)[nH]1)N(C=O)[C@H](CNc1ccc(C(=O)N[C@@H](CCC(=O)O)C(=O)O)cc1)CN2`, the AC50 entry is “inactive”.

For `O=C(c1ccncc1)N1CCC2(CCCN(C(c3ccccc3)c3ccccc3)C2)CC1`, the AC50 is 200 nM (active).

Take `CN1CCN(c2ncc3nc(CCc4ccccc4)c(=O)n(C)c3n2)CC1`: the AC50 was 12600 nM (active).

In the case of `CCN1CCCC1CNC(=O)CCNC(=O)c1cc(OC)c(OC)c(OC)c1` (configuration not stated), the AC50 result is “inactive”.

Turning to `[O-][N+]1(CC[N+]2([O-])CCCCC2)CCCCC1`, the activity, negative = inhibition was -3.29% [at 11.4 µM] (inactive).

With `Cc1nnsc1SCC(=O)O`, the AC50 entry was “inactive”.

`Cc1ccccc1/C=N\NC(=O)c1csnn1`: the AC50 was 1000 nM (active).

For the compound `CCNc1ncc2nc(-c3ccc(Cl)cc3)c(=O)n(C[C@H]3CCCO3)c2n1`, the AC50 was 794 nM (active).

For the compound `COc1ccc(C2C(=O)N(C3CCCCCC3)CC(=O)N2Cc2ccccc2)cc1OC` (configuration not stated), the AC50 result was “inactive”.

On to `O=C(c1cc(C(F)(F)F)cc(C(F)(F)F)c1)N1CCC[C@@]2(CCN(Cc3ccccc3)C2)C1`, for which the AC50 is 25100 nM (active).

As to `CN1CCc2[nH]nc(-c3n[nH]c4c3CN(C)CC4)c2C1`, the activity, negative = inhibition is -15.6% [at 11.4 µM] (inactive).

Consider `Cc1ccc(-n2c(=O)c3sccc3n(CC(=O)NCc3ccco3)c2=O)cc1F`, for which the AC50 entry is “inactive”.

Turning to `CCCCN(C)CCCNC(=O)CCn1nc(-c2ccccc2)ccc1=O`, the AC50 result is “inactive”.

Take `Cc1ccc(-c2c(C)sc(NC(=O)C3C4CCC(O4)C3C(=O)O)c2C(=O)OC(C)C)cc1` (configuration not stated): the AC50 result is “inactive”.

For `CC1=CC(=O)C=CC1(C)C(Cl)(Cl)Cl` (configuration not stated), the AC50 result was “inactive”.

`CN1CCCC2(CCN(C(=O)c3cnccn3)CC2)C1`: the AC50 result is “inactive”.

As for `CCC(=O)NC(=S)Nc1ccc(S(=O)(=O)NC(C)=O)cc1`, the AC50 entry is “inactive”.

Regarding `O=C(NNC(=O)c1cc2cc3ccccc3nc2s1)c1cccc(Cl)c1`, the AC50 result was “inactive”.

For `CC(=O)c1sc(N)c(C(=O)OC(C)C)c1C`, the AC50 was 3550 nM (active).

`Cn1c(-c2ccc3c(c2)OCO3)cc(=O)c2ccccc21`: the AC50 was 5010 nM (active).

Take `CCOC(=O)c1cc(-c2ccccc2)sc1NC(=O)C(C)(C)C`: the AC50 result was “inactive”.

`COC(=O)N1CCC2(CC1)CCN(c1cccc(-c3ccccc3)c1)CC2`: the AC50 result was “inactive”.

As for `Cn1c(/C=N/NC(=O)c2ccccc2Br)nc2ccccc21`, the half-maximal activity concentration (AC50) was 2510 nM (active).

`O=C(Oc1ccc2ccccc2c1Br)N1CCCCCC1`: the AC50 was 4470 nM (active).

As to `Cc1nc2cnc(N3CCN(C)CC3)nc2n(Cc2cccs2)c1=O`, the AC50 is 12600 nM (active).

Turning to `CCCN(C(=S)Nc1ccccc1)C1CCS(=O)(=O)C1` (configuration not stated), the AC50 result was “inactive”.

On to `Cc1nc2cnc(N3CCNCC3)nc2n(Cc2cccs2)c1=O`, for which the AC50 was 631 nM (active).

`c1ccc(CNc2cc(-c3ccoc3)ncn2)cc1`: the concentration at half-maximal activity (AC50) is 25100 nM (active).

Turning to `Cc1nc2cnc(N3CCOCC3)nc2n(Cc2cccs2)c1=O`, the AC50 is 2000 nM (active).

Take `Cc1ccc(C(=O)N/N=C/c2nc3ccccc3n2C)cc1`: the AC50 was 7080 nM (active).

As to `CCOC(=O)C1=C[C@@]2(CC)CCCN3CCc4c(n1c1ccccc41)[C@H]32`, the activity, negative = inhibition is -14.8% [at 25.6 µM] (inactive).

Regarding `O=C1Nc2ccccc2C(O)(C(=O)NCc2ccc3c(c2)OCO3)N1c1ccc(Cl)c(Cl)c1` (configuration not stated), the AC50 result is “inactive”.

On to `O=C(O)C1=CCCNC1`, for which the AC50 entry is “inactive”.

As to `CCCN(CCC)C(=O)[C@@H](CCC(=O)O)NC(=O)c1ccccc1`, the AC50 result was “inactive”.

Consider `O=C(c1cnccn1)N1CCC[C@@]2(CCN(Cc3ccncc3)C2)C1`, for which the AC50 was 15800 nM (active).

On to `COc1ccc(C(=O)N2CCC[C@@]3(CCN(Cc4ccc(C#N)cc4)C3)C2)cc1`, for which the AC50 entry was “inactive”.

Consider `Cn1cccc1C(=O)N1CCC[C@@]2(CCN(Cc3cc(C(F)(F)F)cc(C(F)(F)F)c3)C2)C1`, for which the AC50 entry is “inactive”.

For the compound `COC(=O)C(C)Sc1ccc2nnc(-c3ccc(F)cc3)n2n1` (configuration not stated), the AC50 is 794 nM (active).

As for `Cc1cc(NC(=O)c2ccc(S(=O)(=O)N(C)C)cc2)n(-c2ccccn2)n1`, the AC50 entry is “inactive”.

`Cc1ccc(C)c(CN2C(=O)C3CCCN3c3ccc(C#N)cc32)c1` (configuration not stated): the AC50 is 12600 nM (active).

Regarding `CCNc1ncc2nc(-c3ccc(F)cc3)c(=O)n(C[C@H]3CCCO3)c2n1`, the AC50 is 1260 nM (active).

On to `O=C(NC(Cc1ccccc1)C(=O)O)/C(=C\c1ccco1)NC(=O)c1ccc(Br)cc1` (configuration not stated), for which the AC50 entry is “inactive”.

`O=c1cnc2cnc(N3CCOCC3)nc2n1Cc1cccs1`: the AC50 was 2510 nM (active).
